Data published in PubChem BioAssay (NCATS).
Inconclusive results are not listed. A number with no mark means an inactive call. Calls of active or inactive are those of the source. Calls follow the shape of the dose curve; as a rule, active = well fitted inhibition curve with a large enough effect; inconclusive = small, poorly fitted or top-dose-only effect; inactive = flat fitted curve, though single readings scatter.

Test system: HEK293
Assay: Cytotoxic Profiling of Annotated Libraries Using Quantitative High-Throughput Screening (AID 1296008); also: nearly all actives have a fitted effect of over 60% in size
Details: Five cell lines viability, CellTiter-Glo ATP luminescence, 48-72 h; max response: active compounds read low
Method in brief: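 Cytotoxicity was measured as CellTiter-Glo ATP luminescence, read after 10 min at room temperature. Compound treatment of the cells lasted 48 or 72 hr at 37 degrees Celsius in a qHTS format.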
% is scaled to controls: 0 for no effect and ±100 for the full control effect; potency is read from the fitted curve at half-maximal effect.

For `CCOc1cc(CC(=O)NC(CC(C)C)c2ccccc2N2CCCCC2)ccc1C(=O)O` (centres undefined), which max response is on record?
Its max response is -4.19%.

Which Potency does the source give for `CNC(=O)c1ccccc1Nc1cc(Nc2ccc(N3CCOCC3)cc2OC)ncc1C(F)(F)F` here?
The Potency was 6.51 µM (active).

Which Potency does the source give for `CC1(C)CC(NC(=O)C(=O)Nc2ccc(Br)cc2)CC(C)(C)N1` here?
Its Potency is 4.11 µM (active).

`Cc1ccc(C(=O)N(CCCN)C(c2nc3cc(Cl)ccc3c(=O)n2Cc2ccccc2)C(C)C)cc1` (centres undefined) was tested. Which Potency did it give?
Its Potency is 0.0092 µM (active).

Which max response does the source give for `O=C(OC1C=C(CO)C2C(OC3OC(CO)C(O)C(O)C3O)OC=CC12)c1ccc(O)cc1` (centres undefined) here?
Its max response is -4.58%.

With `Cc1ccc(N)cc1O` as the compound, how does the Potency read?
The Potency was 43.3 µM (active).

With `CC1(C)CC(=O)C2=C(C1)NC(=S)NC2c1cccc(O)c1` (centres undefined) as the compound, how does the Potency read?
The Potency was 1.16 µM (active).

Which max response does the source give for `C/C=C/C=C/C=C/C(=O)OC1C=C(C=O)C(O)(C(=O)O)C2(C)CCCC(C)(C)C12` (centres undefined) here?
Its max response is 1.26%.

Which Potency does the source give for `C=CC(=O)N1CCN(C(=O)CNc2cc(I)c(Cl)cc2O)CC1` here?
Its Potency is 13 µM (active).

For `CO[C@H]1C[C@@H]2CC[C@@H](C)[C@@](O)(O2)C(=O)C(=O)N2CCCC[C@H]2C(=O)O[C@H]([C@H](C)C[C@@H]2CC[C@H](n3cnnn3)[C@H](OC)C2)CC(=O)[C@H](C)/C=C(\C)[C@@H](O)[C@@H](OC)C(=O)[C@H](C)C[C@H](C)/C=C/C=C/C=C/1C`, which Potency is on record?
The Potency was 0.0252 µM (active).

How did the Potency turn out when `C=CC(=O)Nc1cc(Nc2ncc(Cl)c(-c3c[nH]c4ccccc34)n2)c(OC)cc1N(C)CCN(C)C` was run?
Its Potency is 2.06 µM (active).

`CC(=O)OC12COC1CC(O)C1(C)C(=O)C(O)C3=C(C)C(OC(=O)C(O)C(NC(=O)OC(C)(C)C)c4ccccc4)CC(O)(C(OC(=O)c4ccccc4)C21)C3(C)C` (centres undefined) was tested. Which max response did it give?
The max response was -76.3%.

How did the Potency turn out when `CC[C@@H](N)CNc1ccnc(-c2cc(-c3cnn(C)c3)ccc2O)n1` was run?
The Potency was 5.17 µM (active).

How did the outcome turn out when `C[C@@]1(O)[C@H](O)[C@@H](CO)O[C@H]1n1ccc(N)nc1=O` was run?
Its outcome is “inactive”.

How did the Potency turn out when `Cc1c(C(=O)Nc2ccc(N3CC(C)OC(C)C3)nc2)cccc1-c1ccc(OC(F)(F)F)cc1` (centres undefined) was run?
The Potency was 9.2 µM (active).

For `C/C(=C\CCC(C)CCO)C(=O)OC1(C)CCC2C(C(=O)O)=COC(OC3OC(CO)C(O)C(O)C3O)C21` (centres undefined), which outcome is on record?
The outcome was “inactive”.

`Cc1cccc2c1NC(=O)C2(c1ccc(O)cc1)c1ccc(O)cc1` was tested. Which max response did it give?
The max response was -20.9%.

With `CC(Cc1cc2c(c(C(N)=O)c1)N(CCCO)CC2)NCCOc1ccccc1OCC(F)(F)F` (centres undefined) as the compound, how does the Potency read?
Its Potency is 23.1 µM (active).

For `Cc1ccc(S(=O)(=O)Nc2ccccc2N2CCCCC2)s1`, which Potency is on record?
Its Potency is 18.4 µM (active).

How did the Potency turn out when `O=C(c1ccc(/C=C/c2n[nH]c3ccccc23)cc1)N1CCNCC1` was run?
The Potency was 20.6 µM (active).

With `OCc1ccc(O[C@@H]2O[C@H](CO)[C@@H](O)[C@H](O)[C@H]2O)cc1` as the compound, how does the max response read?
The max response was -0.162%.

`CC(C)C(CO)Nc1nc(Nc2cc(N)cc(Cl)c2)c2ncn(C(C)C)c2n1` (centres undefined) was tested. Which Potency did it give?
The Potency was 16.4 µM (active).

For `CC(=O)SCC(=O)c1ccc(NS(=O)(=O)c2ccc(OCCCN(C)C)cc2)nc1`, which Potency is on record?
Its Potency is 7.31 µM (active).

`NC1(C(=O)NC(CCO)c2ccc(Cl)cc2)CCN(c2ncnc3[nH]ccc23)CC1` (centres undefined) was tested. Which Potency did it give?
Its Potency is 1.03 µM (active).

How did the Potency turn out when `CCN1CCN(Cc2ccc(NC(=O)c3ccc(C)c(/C=C/c4cnc5[nH]ccc5c4OC)c3)cc2C(F)(F)F)CC1` was run?
The Potency was 1.46 µM (active).

`C[C@@H]1O[C@@H](O[C@H]2[C@H](O)[C@@H](O)[C@H](O[C@H]3[C@H](O[C@H]4CC[C@@]5(C)C(=CC[C@@H]6C5CC[C@]5(C)[C@@H]7[C@H](C[C@@H]65)O[C@]5(CC[C@@](C)(CO[C@@H]6O[C@H](CO)[C@@H](O)[C@H](O)[C@H]6O)O5)[C@H]7C)C4)O[C@H](CO)[C@@H](O)[C@@H]3O)O[C@@H]2CO)[C@H](O)[C@H](O)[C@H]1O` (some centres undefined) was tested. Which Potency did it give?
The Potency was 1.23 µM (active).

How did the Potency turn out when `COc1ccc(C(=O)Nc2ncc(-c3ccc(C(=O)O)cc3)s2)cc1` was run?
The Potency was 7.31 µM (active).

`Cc1cc(N(C)C)ccc1-c1nc2ccc(-c3nc4ccc(N5CCN(C)CC5)cc4[nH]3)cc2[nH]1` was tested. Which Potency did it give?
The Potency was 8.2 µM (active).

For `Cc1cc(C)c2c(N)c(C(=O)NCc3ccc(Cl)cc3)sc2n1`, which max response is on record?
The max response was -96.1%.

With `CN(C)c1nc(NC2CCC(NC(=O)c3ccc(F)c(F)c3)CC2)nc2ccccc12` (centres undefined) as the compound, how does the Potency read?
Its Potency is 16.4 µM (active).

Which Potency does the source give for `C[C@@H](Oc1cc(-n2cnc3ccc(OC4CCN(C)CC4)cc32)sc1C(N)=O)c1ccccc1C(F)(F)F` here?
Its Potency is 0.0411 µM (active).

`CC12CCC(OC3OC(CO)C(O)C(OC4OC(CO)C(O)C(O)C4O)C3O)CC1=CCC1C2CCC2(C)/C(=C3/COC(=O)C3)CCC12O` (centres undefined) was tested. Which max response did it give?
Its max response is 0.267%.

Which Potency does the source give for `CN1CCC(Nc2nc(Nc3ccc(Oc4ccccc4)cc3)c3c(=O)[nH]cc(Br)c3n2)CC1` here?
The Potency was 2.31 µM (active).

Which Potency does the source give for `O=C(Nc1ccc(S(=O)(=O)C(F)(F)F)cc1)C1=CCN(c2ncccc2C(F)(F)F)CC1` here?
Its Potency is 8.2 µM (active).

For `CC(C)(C#N)c1ccc(N2C(=O)OCc3cnc4ccc(-c5cnc6ccccc6c5)cc4c32)cc1`, which Potency is on record?
Its Potency is 7.31 µM (active).

For `CCOCc1cc(OC)c(-c2ccc(C[C@H](NC(=O)c3c(F)cccc3F)C(=O)O)cc2)c(OC)c1`, which max response is on record?
The max response was -1.31%.

For `Cc1nc([C@](C)(O)CO)sc1-c1cnc(N)c(O[C@H](C)c2cc(F)ccc2-n2nccn2)c1`, which Potency is on record?
The Potency was 13 µM (active).

With `Cc1cccc(/C=N/Nc2cc(N3CCOCC3)n3nc(-c4ccncc4)cc3n2)c1` as the compound, how does the Potency read?
Its Potency is 5.8 µM (active).

With `COc1cc(C(=O)NC2CCN(C)CC2)c(F)cc1Nc1ncc2c(n1)N(C1CCCC1)CC(F)(F)C(=O)N2C` as the compound, how does the Potency read?
The Potency was 0.0184 µM (active).
